# Test results: article PMC7862700, “An all-to-all approach to the identification of sequence-specific readers for epigenetic DNA modifications on cytosine”
# Tests used:
# Test in all cases: DAPPL (digital affinity profiling via proximity ligation, sequencing); 10 mM Tris-HCl pH 7.5, 50 mM NaCl, 1 mM DTT, 4% glycerol, room temperature, 30 min; GST-TFs on glutathione beads, 16-mer random dsDNA library, 0.1% formaldehyde crosslink after washing; high values mean tight binding
# FLI1 = target: T1, FLI1 (Homo sapiens, UniProt Q01543 1-452); settings: protein: recombinant; tags: N-terminal GST; dsDNA, one strand shown
# T1 sequence: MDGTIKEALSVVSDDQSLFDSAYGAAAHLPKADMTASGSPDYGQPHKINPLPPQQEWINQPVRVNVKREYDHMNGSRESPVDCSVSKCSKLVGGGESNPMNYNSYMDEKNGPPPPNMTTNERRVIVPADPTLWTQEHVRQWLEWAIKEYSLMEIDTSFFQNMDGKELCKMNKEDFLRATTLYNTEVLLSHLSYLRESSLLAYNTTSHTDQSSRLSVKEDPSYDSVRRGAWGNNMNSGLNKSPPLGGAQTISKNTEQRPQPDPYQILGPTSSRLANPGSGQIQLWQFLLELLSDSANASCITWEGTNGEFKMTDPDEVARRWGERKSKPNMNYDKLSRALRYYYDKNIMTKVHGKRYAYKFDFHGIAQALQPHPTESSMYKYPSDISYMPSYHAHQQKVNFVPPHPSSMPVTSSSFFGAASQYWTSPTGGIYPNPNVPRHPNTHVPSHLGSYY
# Summary of the method: (§1)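 Beads coated with glutathione captured GST-fused human transcription factors that had been expressed in yeast, and the factors were then given DNA barcodes and pooled with a tag-only sample. The pools were incubated with 200 nmole of a random double-stranded 16-mer DNA library in Tris/NaCl/DTT/glycerol buffer for 30 min at room temperature, washed, crosslinked with 0.1% formaldehyde and proximity-ligated with BsaI/T4 ligase at 37 °C for 1 h. PCR amplification and Illumina NextSeq500 sequencing came last. Binding signal is each hexamer's read frequency for a factor divided by its frequency for the tag-only sample.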
# ELK1 = target: T2, ELK1 (Homo sapiens, UniProt P19419 1-428); settings: protein: recombinant; tags: N-terminal GST; dsDNA, one strand shown
# T2 sequence: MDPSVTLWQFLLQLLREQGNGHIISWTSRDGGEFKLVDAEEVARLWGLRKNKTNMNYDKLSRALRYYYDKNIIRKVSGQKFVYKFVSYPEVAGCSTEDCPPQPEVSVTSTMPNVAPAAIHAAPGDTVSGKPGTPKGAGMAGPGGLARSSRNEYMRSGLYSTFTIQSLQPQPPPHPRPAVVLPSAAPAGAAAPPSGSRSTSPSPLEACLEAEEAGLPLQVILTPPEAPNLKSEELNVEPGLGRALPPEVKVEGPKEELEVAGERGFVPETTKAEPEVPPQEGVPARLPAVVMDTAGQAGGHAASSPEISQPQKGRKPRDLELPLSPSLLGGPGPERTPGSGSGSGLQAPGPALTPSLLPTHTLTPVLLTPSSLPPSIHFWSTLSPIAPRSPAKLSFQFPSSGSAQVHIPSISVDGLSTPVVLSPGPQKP
# Summary of the method: as §1
# GABPA = target: T3, GABPA (Homo sapiens, UniProt Q06546 1-454); settings: protein: recombinant; tags: N-terminal GST; dsDNA, one strand shown
# T3 sequence: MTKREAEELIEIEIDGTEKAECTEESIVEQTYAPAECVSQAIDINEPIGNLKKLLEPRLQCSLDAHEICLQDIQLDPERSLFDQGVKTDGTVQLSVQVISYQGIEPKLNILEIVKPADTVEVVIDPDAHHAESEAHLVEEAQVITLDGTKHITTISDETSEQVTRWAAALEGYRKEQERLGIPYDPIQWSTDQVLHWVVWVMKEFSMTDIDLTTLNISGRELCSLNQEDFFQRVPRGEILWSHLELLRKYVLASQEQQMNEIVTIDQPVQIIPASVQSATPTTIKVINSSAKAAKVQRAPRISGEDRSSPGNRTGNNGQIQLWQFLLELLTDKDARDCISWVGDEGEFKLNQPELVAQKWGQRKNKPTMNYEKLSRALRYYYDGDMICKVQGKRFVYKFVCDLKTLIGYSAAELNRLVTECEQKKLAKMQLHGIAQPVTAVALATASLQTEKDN
# Summary of the method: as §1
# ERG = target: T4, ERG (Homo sapiens, UniProt P11308 1-479); settings: protein: recombinant; tags: N-terminal GST; dsDNA, one strand shown
# T4 sequence: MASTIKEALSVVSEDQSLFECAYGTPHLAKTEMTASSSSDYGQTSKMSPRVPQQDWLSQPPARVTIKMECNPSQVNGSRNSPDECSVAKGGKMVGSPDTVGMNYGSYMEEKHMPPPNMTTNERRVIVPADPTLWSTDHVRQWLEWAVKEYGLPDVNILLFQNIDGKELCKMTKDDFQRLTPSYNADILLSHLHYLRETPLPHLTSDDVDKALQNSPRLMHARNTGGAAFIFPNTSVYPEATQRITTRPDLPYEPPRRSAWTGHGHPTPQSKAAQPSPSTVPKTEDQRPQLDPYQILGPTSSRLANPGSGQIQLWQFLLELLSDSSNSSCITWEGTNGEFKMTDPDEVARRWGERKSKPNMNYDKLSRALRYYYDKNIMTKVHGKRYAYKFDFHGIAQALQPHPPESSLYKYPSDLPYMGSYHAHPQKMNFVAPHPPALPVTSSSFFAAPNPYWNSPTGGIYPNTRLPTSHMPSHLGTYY
# Summary of the method: as §1
# ELF1 = ELF1 (Homo sapiens, UniProt P32519 1-619); settings: protein: recombinant; tags: N-terminal GST; dsDNA, one strand shown
# Summary of the method: as §1
# EHF = target: T5, EHF (Homo sapiens, UniProt Q9NZC4 1-300); settings: protein: recombinant; tags: N-terminal GST; dsDNA, one strand shown
# T5 sequence: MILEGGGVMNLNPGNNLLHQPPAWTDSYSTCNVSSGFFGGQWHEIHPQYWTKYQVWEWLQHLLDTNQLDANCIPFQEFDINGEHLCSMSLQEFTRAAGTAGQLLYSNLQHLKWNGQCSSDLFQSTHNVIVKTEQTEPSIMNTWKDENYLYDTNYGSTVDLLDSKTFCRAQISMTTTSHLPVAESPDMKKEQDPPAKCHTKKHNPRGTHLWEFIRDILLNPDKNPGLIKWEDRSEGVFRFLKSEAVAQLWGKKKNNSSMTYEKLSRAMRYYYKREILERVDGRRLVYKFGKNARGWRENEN
# Summary of the method: as §1
# SPI1 = SPI1 (Homo sapiens, UniProt P17947 1-270); settings: protein: recombinant; tags: N-terminal GST; dsDNA, one strand shown
# Summary of the method: as §1
# SPIB = SPIB (Homo sapiens, UniProt Q01892 1-262); settings: protein: recombinant; tags: N-terminal GST; dsDNA, one strand shown
# Summary of the method: as §1
# ELK3 = target: T6, ELK3 (Homo sapiens, UniProt P41970 1-407); settings: protein: recombinant; tags: N-terminal GST; dsDNA, one strand shown
# T6 sequence: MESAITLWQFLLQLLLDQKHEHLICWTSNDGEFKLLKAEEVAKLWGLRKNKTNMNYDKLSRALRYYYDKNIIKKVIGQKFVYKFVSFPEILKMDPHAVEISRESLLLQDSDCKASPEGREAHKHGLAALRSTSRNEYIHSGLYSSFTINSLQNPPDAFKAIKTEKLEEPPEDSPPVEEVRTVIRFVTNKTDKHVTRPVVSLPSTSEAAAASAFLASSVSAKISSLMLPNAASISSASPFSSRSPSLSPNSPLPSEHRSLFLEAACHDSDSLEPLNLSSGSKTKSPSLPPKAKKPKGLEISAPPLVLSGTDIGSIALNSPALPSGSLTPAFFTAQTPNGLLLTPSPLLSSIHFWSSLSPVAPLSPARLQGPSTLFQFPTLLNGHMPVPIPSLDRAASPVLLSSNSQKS
# Summary of the method: as §1
# FEV = target: T7, FEV (Homo sapiens, UniProt Q99581 1-238); settings: protein: recombinant; tags: N-terminal GST; dsDNA, one strand shown
# T7 sequence: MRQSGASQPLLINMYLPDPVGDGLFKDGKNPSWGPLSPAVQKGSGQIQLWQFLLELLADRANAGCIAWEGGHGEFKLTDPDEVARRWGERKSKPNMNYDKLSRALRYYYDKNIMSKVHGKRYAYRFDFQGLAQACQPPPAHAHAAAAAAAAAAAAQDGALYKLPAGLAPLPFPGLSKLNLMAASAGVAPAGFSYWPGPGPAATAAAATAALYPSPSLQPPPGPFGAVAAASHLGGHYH
# Summary of the method: as §1
# ETV5 = ETV5 (Homo sapiens, UniProt P41161 1-510); settings: protein: recombinant; tags: N-terminal GST; dsDNA, one strand shown
# Summary of the method: as §1
# HSF1 = HSF1 (Homo sapiens, UniProt Q00613 1-529); settings: protein: recombinant; tags: N-terminal GST; chain copies: 3; dsDNA, one strand shown
# Summary of the method: as §1
# SPIC = target: T8, SPIC (Homo sapiens, UniProt Q8N5J4 1-248); settings: protein: recombinant; tags: N-terminal GST; dsDNA, one strand shown
# T8 sequence: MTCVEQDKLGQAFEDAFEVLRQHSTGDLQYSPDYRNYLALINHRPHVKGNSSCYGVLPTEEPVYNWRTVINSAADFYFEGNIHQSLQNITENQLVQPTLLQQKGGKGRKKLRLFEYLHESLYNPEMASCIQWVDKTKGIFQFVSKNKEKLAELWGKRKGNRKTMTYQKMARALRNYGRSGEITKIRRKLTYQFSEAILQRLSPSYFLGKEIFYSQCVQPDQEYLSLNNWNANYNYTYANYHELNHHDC
# Summary of the method: as §1
# ELF4 = ELF4 (Homo sapiens, UniProt Q99607 1-663); settings: protein: recombinant; tags: N-terminal GST; dsDNA, one strand shown
# Summary of the method: as §1
# ELK4 = target: T9, ELK4 (Homo sapiens, UniProt P28324-2 1-405); settings: protein: recombinant; tags: N-terminal GST; dsDNA, one strand shown
# T9 sequence: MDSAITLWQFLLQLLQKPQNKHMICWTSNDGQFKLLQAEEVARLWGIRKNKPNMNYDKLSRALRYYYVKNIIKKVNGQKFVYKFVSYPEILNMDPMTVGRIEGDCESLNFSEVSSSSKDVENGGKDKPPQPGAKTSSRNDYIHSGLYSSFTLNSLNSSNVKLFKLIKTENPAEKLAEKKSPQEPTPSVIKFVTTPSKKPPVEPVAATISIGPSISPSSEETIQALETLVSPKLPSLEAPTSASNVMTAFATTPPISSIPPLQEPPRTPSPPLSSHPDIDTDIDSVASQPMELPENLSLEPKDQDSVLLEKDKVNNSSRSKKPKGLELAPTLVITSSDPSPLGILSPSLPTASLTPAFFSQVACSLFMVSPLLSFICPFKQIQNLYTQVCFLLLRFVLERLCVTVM
# Summary of the method: as §1
# ETV2 = target: T10, ETV2 (Homo sapiens, UniProt O00321 1-342); settings: protein: recombinant; tags: N-terminal GST; dsDNA, one strand shown
# T10 sequence: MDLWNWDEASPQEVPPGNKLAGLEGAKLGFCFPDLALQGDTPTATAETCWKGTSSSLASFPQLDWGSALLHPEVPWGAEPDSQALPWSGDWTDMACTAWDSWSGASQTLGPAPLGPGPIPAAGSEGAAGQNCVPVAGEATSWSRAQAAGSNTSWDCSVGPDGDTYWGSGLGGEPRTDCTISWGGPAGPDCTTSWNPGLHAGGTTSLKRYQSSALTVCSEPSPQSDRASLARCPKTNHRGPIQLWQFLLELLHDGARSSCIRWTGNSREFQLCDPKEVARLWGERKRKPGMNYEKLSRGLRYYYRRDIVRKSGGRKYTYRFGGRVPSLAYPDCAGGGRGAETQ
# Summary of the method: as §1
# ELF3 = target: T11, ELF3 (Homo sapiens, UniProt P78545 1-371); settings: protein: recombinant; tags: N-terminal GST; dsDNA, one strand shown
# T11 sequence: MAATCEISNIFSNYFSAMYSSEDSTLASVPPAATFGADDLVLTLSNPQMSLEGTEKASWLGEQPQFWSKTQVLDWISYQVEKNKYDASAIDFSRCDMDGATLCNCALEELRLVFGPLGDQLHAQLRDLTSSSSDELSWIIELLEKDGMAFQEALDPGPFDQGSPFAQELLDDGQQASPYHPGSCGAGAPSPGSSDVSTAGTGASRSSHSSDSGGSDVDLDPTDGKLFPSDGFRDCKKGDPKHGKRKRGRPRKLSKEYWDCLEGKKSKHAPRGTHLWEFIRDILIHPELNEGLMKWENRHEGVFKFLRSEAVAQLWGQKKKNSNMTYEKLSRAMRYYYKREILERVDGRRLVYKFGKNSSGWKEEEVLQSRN
# Summary of the method: as §1
# CRX = CRX (Homo sapiens, UniProt O43186 1-299); settings: protein: recombinant; tags: N-terminal GST; dsDNA, one strand shown
# Summary of the method: as §1
# ETV1 = ETV1 (Homo sapiens, UniProt P50549 1-477); settings: protein: recombinant; tags: N-terminal GST; dsDNA, one strand shown
# Summary of the method: as §1
# Chain of SPIB (Q01892 whole entry): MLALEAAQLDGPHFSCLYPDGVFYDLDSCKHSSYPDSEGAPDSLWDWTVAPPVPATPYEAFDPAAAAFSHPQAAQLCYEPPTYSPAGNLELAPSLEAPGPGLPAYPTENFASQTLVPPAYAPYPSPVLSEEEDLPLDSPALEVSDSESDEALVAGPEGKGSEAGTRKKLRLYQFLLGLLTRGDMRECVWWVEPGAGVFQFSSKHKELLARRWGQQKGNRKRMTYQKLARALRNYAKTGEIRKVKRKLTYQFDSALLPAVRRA
# Chain of HSF1 (Q00613 whole entry): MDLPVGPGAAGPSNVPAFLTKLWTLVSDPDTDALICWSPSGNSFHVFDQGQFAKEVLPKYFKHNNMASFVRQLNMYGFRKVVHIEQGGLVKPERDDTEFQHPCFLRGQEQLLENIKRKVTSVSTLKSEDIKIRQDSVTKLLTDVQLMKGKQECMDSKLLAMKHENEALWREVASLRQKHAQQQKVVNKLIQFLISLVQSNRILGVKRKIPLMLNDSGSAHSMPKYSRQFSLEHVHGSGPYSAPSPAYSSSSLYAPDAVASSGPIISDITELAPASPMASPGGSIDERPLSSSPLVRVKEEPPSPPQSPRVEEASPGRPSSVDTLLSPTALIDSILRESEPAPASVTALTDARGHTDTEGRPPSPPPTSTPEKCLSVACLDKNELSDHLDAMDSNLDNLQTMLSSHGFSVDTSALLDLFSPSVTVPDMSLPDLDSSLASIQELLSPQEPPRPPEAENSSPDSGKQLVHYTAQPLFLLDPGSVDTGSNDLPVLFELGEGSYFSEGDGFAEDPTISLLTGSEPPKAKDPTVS
# Chain of ELF1 (P32519 whole entry): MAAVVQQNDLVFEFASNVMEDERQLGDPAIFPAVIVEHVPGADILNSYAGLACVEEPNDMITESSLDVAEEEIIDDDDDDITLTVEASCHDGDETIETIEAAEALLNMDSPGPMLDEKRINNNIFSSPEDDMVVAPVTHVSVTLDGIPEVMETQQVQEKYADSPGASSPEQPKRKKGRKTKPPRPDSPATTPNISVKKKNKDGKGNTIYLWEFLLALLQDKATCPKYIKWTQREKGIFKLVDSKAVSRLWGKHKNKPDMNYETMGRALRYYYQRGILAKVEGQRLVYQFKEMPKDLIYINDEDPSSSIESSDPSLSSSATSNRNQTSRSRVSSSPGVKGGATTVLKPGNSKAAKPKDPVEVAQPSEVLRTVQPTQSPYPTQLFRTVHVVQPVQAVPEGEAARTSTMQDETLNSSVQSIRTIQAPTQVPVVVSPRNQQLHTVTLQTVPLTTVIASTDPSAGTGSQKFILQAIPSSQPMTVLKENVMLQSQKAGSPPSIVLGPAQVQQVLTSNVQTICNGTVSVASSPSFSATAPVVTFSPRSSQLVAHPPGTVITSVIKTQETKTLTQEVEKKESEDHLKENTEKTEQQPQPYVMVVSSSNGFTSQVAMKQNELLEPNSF
# Chain of CRX (O43186 whole entry): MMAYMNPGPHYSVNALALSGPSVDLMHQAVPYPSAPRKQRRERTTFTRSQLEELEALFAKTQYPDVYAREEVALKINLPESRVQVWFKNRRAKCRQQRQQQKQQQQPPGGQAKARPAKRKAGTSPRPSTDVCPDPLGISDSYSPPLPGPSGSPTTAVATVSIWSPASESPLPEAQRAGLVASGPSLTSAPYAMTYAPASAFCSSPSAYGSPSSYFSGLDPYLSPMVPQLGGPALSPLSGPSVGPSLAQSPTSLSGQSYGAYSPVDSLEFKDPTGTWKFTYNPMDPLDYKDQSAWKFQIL
# Chain of ETV1 (P50549 whole entry): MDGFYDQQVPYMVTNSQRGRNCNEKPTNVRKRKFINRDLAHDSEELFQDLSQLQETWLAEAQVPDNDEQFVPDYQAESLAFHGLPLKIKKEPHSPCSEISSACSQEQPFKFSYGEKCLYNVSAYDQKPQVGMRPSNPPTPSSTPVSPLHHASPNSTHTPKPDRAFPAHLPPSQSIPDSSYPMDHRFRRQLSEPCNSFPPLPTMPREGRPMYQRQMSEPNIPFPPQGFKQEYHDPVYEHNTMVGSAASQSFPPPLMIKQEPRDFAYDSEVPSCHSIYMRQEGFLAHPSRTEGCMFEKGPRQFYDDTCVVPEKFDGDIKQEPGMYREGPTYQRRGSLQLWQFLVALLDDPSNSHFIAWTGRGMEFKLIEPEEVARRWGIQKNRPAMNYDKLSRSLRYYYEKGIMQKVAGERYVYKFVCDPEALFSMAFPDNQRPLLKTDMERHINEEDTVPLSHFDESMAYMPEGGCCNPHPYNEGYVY
# Chain of ELF4 (Q99607 whole entry): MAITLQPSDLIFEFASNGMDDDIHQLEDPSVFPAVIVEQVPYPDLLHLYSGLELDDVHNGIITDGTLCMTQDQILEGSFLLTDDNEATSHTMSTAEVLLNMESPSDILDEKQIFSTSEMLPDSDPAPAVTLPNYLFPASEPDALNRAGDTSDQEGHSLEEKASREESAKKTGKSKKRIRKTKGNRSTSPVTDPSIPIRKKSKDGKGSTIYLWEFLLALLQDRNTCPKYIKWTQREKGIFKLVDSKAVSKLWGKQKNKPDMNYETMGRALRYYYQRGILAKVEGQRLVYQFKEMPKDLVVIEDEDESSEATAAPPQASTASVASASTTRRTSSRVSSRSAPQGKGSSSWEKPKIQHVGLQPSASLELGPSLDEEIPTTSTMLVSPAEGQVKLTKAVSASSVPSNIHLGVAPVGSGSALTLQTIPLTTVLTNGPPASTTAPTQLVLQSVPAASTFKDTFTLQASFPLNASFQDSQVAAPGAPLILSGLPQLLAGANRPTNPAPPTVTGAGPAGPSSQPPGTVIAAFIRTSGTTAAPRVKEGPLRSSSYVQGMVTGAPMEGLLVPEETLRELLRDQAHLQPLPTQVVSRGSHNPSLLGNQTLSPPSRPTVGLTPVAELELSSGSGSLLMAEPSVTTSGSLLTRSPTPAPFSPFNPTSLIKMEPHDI
# Chain of ETV5 (P41161 whole entry): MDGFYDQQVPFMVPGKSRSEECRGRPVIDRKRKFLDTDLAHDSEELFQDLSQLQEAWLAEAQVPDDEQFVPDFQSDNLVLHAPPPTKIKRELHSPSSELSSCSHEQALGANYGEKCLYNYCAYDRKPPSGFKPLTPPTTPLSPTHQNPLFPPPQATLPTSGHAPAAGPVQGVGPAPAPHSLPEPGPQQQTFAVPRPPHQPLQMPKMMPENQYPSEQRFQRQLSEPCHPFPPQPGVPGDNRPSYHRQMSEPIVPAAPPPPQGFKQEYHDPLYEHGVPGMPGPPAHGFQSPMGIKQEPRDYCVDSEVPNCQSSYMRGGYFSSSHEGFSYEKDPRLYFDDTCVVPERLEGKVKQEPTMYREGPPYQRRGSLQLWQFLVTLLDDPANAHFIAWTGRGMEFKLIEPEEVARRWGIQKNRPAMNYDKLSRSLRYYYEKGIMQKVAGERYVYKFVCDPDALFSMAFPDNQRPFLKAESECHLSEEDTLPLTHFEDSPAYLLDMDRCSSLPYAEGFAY
sequence,measurement,setting,value
CCACTT,binding signal,FLI1,"1.86 fold enrichment (6-mer frequency, TF over GST control)"
same,binding signal,ELK1,"1.86 fold enrichment (6-mer frequency, TF over GST control)"
same,binding signal,GABPA,"1.81 fold enrichment (6-mer frequency, TF over GST control)"
same,binding signal,ERG,"2.02 fold enrichment (6-mer frequency, TF over GST control)"
same,binding signal,ELF1,"1.85 fold enrichment (6-mer frequency, TF over GST control)"
same,binding signal,EHF,"1.93 fold enrichment (6-mer frequency, TF over GST control)"
same,binding signal,SPI1,"2.41 fold enrichment (6-mer frequency, TF over GST control)"
same,binding signal,SPIB,"1.74 fold enrichment (6-mer frequency, TF over GST control)"
same,binding signal,ELK3,"1.83 fold enrichment (6-mer frequency, TF over GST control)"
same,binding signal,FEV,"2.3 fold enrichment (6-mer frequency, TF over GST control)"
same,binding signal,ETV5,"1.99 fold enrichment (6-mer frequency, TF over GST control)"
same,binding signal,HSF1,"1.25 fold enrichment (6-mer frequency, TF over GST control)"
same,binding signal,SPIC,"1.63 fold enrichment (6-mer frequency, TF over GST control)"
same,binding signal,ELF4,"1.98 fold enrichment (6-mer frequency, TF over GST control)"
same,binding signal,ELK4,"1.77 fold enrichment (6-mer frequency, TF over GST control)"
same,binding signal,ETV2,"1.91 fold enrichment (6-mer frequency, TF over GST control)"
same,binding signal,ELF3,"1.59 fold enrichment (6-mer frequency, TF over GST control)"
same,binding signal,CRX,"1.36 fold enrichment (6-mer frequency, TF over GST control)"
same,binding signal,ETV1,"1.95 fold enrichment (6-mer frequency, TF over GST control)"
